# Values of other authors, collected in PubChem BioAssay AID977611.
# The campaign covered roughly 3,900 compounds. About 3,900 (100%) were called active. No cut-off is given here; in the data, nearly all actives have Kd up to about 4200 µM. So high a share suggests a set chosen from earlier hits. This is one part of the list. Where a SMILES comes first, the peptide text is derived from it. Non-standard residues stand in square brackets, D forms with d. Square brackets hold non-standard residues; d marks the D form. Residues, ends and D or L forms follow the SMILES beside them. Peptide text beside a SMILES is read from it. [ ]: non-standard residue; d: D form. *: point of attachment. X1 = O=C(O)c1cc(NC(=S)*)ccc1-c1c2ccc(=O)cc-2oc2cc(O)ccc12; Phe(3,4-Cl2) = N[C@@H](Cc1ccc(Cl)c(Cl)c1)C(=O)O; Orn(CH(NH2)2) = NC(N)NCCC[C@H](N)C(=O)O; Cha = N[C@@H](CC1CCCCC1)C(=O)O; Ahx = NCCCCCC(=O)O
# Assay: PubChem AID 977611
# Details: PDB protein-ligand complexes, literature Kd
compound,measurement,setting,value
NCc1cccc2c1OCCCO2,Kd,"protein: CATIONIC TRYPSIN, PDB entry 4ab8",136 µM (active)
COc1ccc2cccc(-n3cc(NC(N)=O)c(C(N)=O)n3)c2c1,Kd,"protein: Tyrosine-protein kinase ITK/TSK kinase domain, PDB entry 4m0z",6.4 µM (active)
CCOc1ccc2cccc(-n3cc(NC(N)=O)c(C(N)=O)n3)c2c1,Kd,"protein: Tyrosine-protein kinase ITK/TSK kinase domain, PDB entry 4m12",0.9 µM (active)
NC(=O)Nc1cn(-c2cccc3ccccc23)nc1C(N)=O,Kd,"protein: Tyrosine-protein kinase ITK/TSK kinase domain, PDB entry 4m0y",0.35 µM (active)
CCCOc1ccc2cccc(-n3cc(NC(N)=O)c(C(N)=O)n3)c2c1,Kd,"protein: Tyrosine-protein kinase ITK/TSK kinase domain, PDB entry 4m13",0.2 µM (active)
CC(C)Oc1ccc2cccc(-n3cc(NC(N)=O)c(C(N)=O)n3)c2c1,Kd,"protein: Tyrosine-protein kinase ITK/TSK kinase domain, PDB entry 4m14",0.2 µM (active)
CC(C)C[C@H](NC(=O)[C@H](CCCCN)NC(=O)[C@H](CCCNC(N)N)NC(=O)[C@H](C)N)C(=O)N[C@@H](CC(=O)O)C(=O)O (H-A[Orn(CH(NH2)2)]KLD-OH),Kd,"protein: Coatomer subunit beta', PDB entry 4j84",20.4 µM (active)
H-AAKKLV-OH,Kd,"protein: Coatomer subunit beta', PDB entry 4j73",27.7 µM (active)
CC(C)C[C@H](NC(=O)[C@H](C)N)C(=O)N[C@@H](CCCCN)C(=O)N[C@@H](CCCNC(N)N)C(=O)N[C@@H](CCCNC(N)N)C(=O)N[C@@H](CC(N)=O)C(=O)N[C@H](C(=O)O)C(C)C (HELM PEPTIDE1{A.L.K.[NC(N)NCCC[C@H](N[*:1])C(=O)[*:2]].[NC(N)NCCC[C@H](N[*:1])C(=O)[*:2]].N.V}$$$$V2.0),Kd,"protein: Importin-?, PDB entry 1iq1",0.035 µM (active)
S=CNc1ccc2oc(C3=NCCN3)cc2c1,Kd,"protein: Chitinase A, PDB entry 3ary",1 µM (active)
same,Kd,"protein: Chitinase A, PDB entry 3arz",1 µM (active)
CN(C)CCOc1ccc(-c2nc(-c3ccc4c(c3)CC/C4=N/O)c(-c3ccncc3)[nH]2)cc1,Kd,"protein: B-Raf kinase domain, PDB entry 2fb8",0.00016 µM (active)
O=C(c1ccc(O)cc1O)n1cc2ccccc2c1,Kd,PDB entry 4mp7,1.83 µM (active)
O=S(=O)(c1ccc(O)cc1O)n1cc2ccccc2c1,Kd,PDB entry 4mpc,0.711 µM (active)
O=S(=O)(c1ccc(O)cc1O)n1cc2cc(O)cc(O)c2c1,Kd,PDB entry 4mpn,0.239 µM (active)
CSCC[C@H](NC(=O)[C@H](CC(C)C)NC(=O)[C@H](Cc1ccccc1)NC(=O)[C@H](CC(=O)O)NC(=O)[C@H](Cc1ccc(O)cc1)NC(=O)[C@H](Cc1c[nH]c2ccccc12)NC(=O)[C@@H](NC(=O)[C@@H](NC(=O)[C@H](CCCNC(N)N)NC(=O)[C@@H](N)CO)C(C)C)[C@@H](C)O)C(=O)N[C@@H](CCC(=O)O)C(=O)N[C@@H](CC(=O)O)C(=O)O (H-S[Orn(CH(NH2)2)]VTWYDFLMED-OH),Kd,"protein: Guanine nucleotide-binding protein G, PDB entry 1y3a",3.9 µM (active)
"CC(C)C[C@H](NC(=O)[C@H](C)NC(=O)[C@H](Cc1ccc(Cl)c(Cl)c1)NC(=O)[C@H](Cc1c[nH]c2ccccc12)NC(=O)[C@H](CCC(=O)O)NC(=O)[C@H](CCC(=O)O)NC(=O)[C@H](CC(C)C)NC(=O)[C@H](CC(=O)O)NC(=O)[C@H](CC(=O)O)NC(=O)[C@H](C)NC(=O)[C@@H](NC(=O)[C@H](Cc1ccccc1)NC(=O)[C@H](CC(=O)O)NC(=O)CCCCCNC(=S)Nc1ccc(-c2c3ccc(=O)cc-3oc3cc(O)ccc23)c(C(=O)O)c1)[C@@H](C)O)C(N)=O ({X1-Ahx}-DFTADDLEEW[Phe(3,4-Cl2)]AL-NH2)",Kd,"protein: Replication protein A 70 kDa DNA-binding subunit, PDB entry 4nb3",0.022 µM (active)
CC(C)C[C@H](NC(=O)[C@H](CCC(=O)O)NC(=O)[C@H](CO)NC(=O)[C@H](CC(=O)O)NC(=O)[C@H](CO)NC(=O)[C@H](CC(=O)O)NC(=O)[C@H](CCC(=O)O)NC(=O)[C@H](CCC(N)=O)NC(=O)[C@H](CO)NC(=O)CN)C(=O)N[C@@H](CCC(=O)O)C(=O)N[C@@H](CCC(N)=O)C(=O)N[C@@H](Cc1ccc(O)cc1)C(=O)N[C@@H](Cc1ccccc1)C(=O)N[C@H](C(=O)N[C@@H](C)C(=O)N[C@@H](CCCNC(N)N)C(=O)N[C@@H](Cc1c[nH]c2ccccc12)C(=O)O)[C@@H](C)O (H-GSQEDSDSELEQYFTA[Orn(CH(NH2)2)]W-OH),Kd,"protein: DAXX N-Terminal Helical Bundle Domain (55-144), PDB entry 2kzu",60 µM (active)
CCCCC/C=C\C/C=C\CCCCCCCCCC(=O)N[C@@H](CO[C@H]1O[C@H](CO)[C@H](O)[C@H](O)[C@H]1O)[C@H](O)[C@H](O)CCCCCCCCCCCCCC,Kd,"protein: L363, PDB entry 3ubx",0.0252 µM (active)
CCCCCC[C@@H](O)[C@H](CCCCCC)C(=O)O,Kd,"protein: Peptidoglycan recognition protein 1, PDB entry 3t2v",0.103 µM (active)
CC(C)C[C@H](N)C(=O)N[C@@H](Cc1ccc(O)cc1)C(=O)N[C@@H](CC1CCCCC1)C(=O)N[C@@H](CC1CCCCC1)C(=O)N1CCC[C@H]1C(=O)N[C@@H](CCCNC(N)N)C(=O)N1CCC[C@H]1C(=O)N[C@H](C(N)=O)[C@@H](C)O (H-LY[Cha][Cha]P[Orn(CH(NH2)2)]PT-NH2),Kd,"protein: Chaperone protein DnaK, PDB entry 4hy9",0.08 µM (active)
CC(C)C[C@H](NC(=O)[C@@H](N)CCCCN)C(=O)N[C@@H](Cc1ccc(O)cc1)C(=O)N[C@@H](CC1CCCCC1)C(=O)N[C@@H](CC(C)C)C(=O)N1CCC[C@H]1C(=O)N[C@@H](CCCNC(N)N)C(=O)N1CCC[C@H]1C(=O)N[C@H](C=O)[C@@H](C)O (H-KLY[Cha]LP[Orn(CH(NH2)2)]PT-aldehyde),Kd,"protein: E. coli Chaperone protein dnaK, PDB entry 3dpo",0.0055 µM (active)
CC[C@H](C)[C@H](NC(=O)[C@H](CC1CCCCC1)NC(=O)[C@H](Cc1ccc(O)cc1)NC(=O)[C@@H](N)CC(C)C)C(=O)N1CCC[C@H]1C(=O)N[C@@H](CCCNC(N)N)C(=O)N1CCC[C@H]1C(N)=O (H-LY[Cha]IP[Orn(CH(NH2)2)]P-NH2),Kd,"protein: Chaperone protein DnaK, PDB entry 4hyb",0.35 µM (active)
NC1NC(=O)c2c([nH]c(=S)n2CCO)N1 (centres undefined),Kd,"protein: 7,8-DIHYDRO-6-HYDROXYMETHYLPTERIN-PYROPHOSPHOKINASE, PDB entry 4ad6",16.7 µM (active)
